Results: PubChem BioAssay
Active and inactive are the calls of the source.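 How the source made its calls: active means at least 20% inhibition of 6-phosphogluconate dehydrogenase activity; inactive means the rest.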

Biological target: 6-phosphogluconate dehydrogenase, decarboxylating (Homo sapiens) (UniProt P52209)
Test: 6PGD enzyme inhibitors, primary screen, biochemical, human, recombinant enzyme, NADPH absorbance (AID 1159550)
Settings: recombinant 6PGD, NADPH absorbance 341 nm; at 10 µM; hits give high values

Sequence of 6-phosphogluconate dehydrogenase, decarboxylating (Homo sapiens) (P52209 whole entry, looked up): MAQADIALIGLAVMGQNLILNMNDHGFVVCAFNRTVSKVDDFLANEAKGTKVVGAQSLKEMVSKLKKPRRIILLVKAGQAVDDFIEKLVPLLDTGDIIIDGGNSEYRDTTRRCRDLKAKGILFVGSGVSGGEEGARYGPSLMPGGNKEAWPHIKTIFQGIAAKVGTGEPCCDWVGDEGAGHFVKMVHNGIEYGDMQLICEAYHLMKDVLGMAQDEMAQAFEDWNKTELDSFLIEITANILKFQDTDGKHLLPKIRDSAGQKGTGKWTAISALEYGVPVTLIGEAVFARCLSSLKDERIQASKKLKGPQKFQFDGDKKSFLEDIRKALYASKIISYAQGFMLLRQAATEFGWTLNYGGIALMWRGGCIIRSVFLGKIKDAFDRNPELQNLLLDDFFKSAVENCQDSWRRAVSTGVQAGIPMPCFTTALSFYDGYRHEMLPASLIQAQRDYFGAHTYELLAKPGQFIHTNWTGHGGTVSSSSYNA

SMILES	inhibition
CC(C)=CCC[C@]1(C)C=Cc2c(O)c3c(c(CC=C(C)C)c2O1)O[C@]12C(=C[C@@H]4C[C@H]1C(C)(C)O[C@@]2(C/C=C(/C)C(=O)O)C4=O)C3=O	-17.6% (inactive)
CC(N)C(O)c1ccc(O)c(O)c1 (configuration not stated)	-5.53% (inactive)
O=C1CCCC2C3CC(CN12)C1CCCCN1C3 (configuration not stated)	-2.75% (inactive)
O=C(O)COc1cc(Cl)c(Cl)cc1Cl	6.47% (inactive)
COP(=S)(OC)SCn1nnc2ccccc2c1=O	1.29% (inactive)
CC(=O)OCC1=C(C(=O)O)N2C(=O)[C@@H](NC(=O)CCC[C@@H](N)C(=O)O)[C@H]2SC1	-2.43% (inactive)
C[C@H]1O[C@@H](O[C@H]2[C@@H](O)C[C@H](O[C@H]3[C@@H](O)C[C@H](O[C@H]4CC[C@@]5(C)[C@H](CC[C@@H]6[C@@H]5CC[C@]5(C)[C@@H](C7=CC(=O)OC7)[C@@H](O)C[C@]65O)C4)O[C@@H]3C)O[C@@H]2C)C[C@H](O)[C@@H]1O	-2.27% (inactive)
Cc1c(O)c(O)cc2c1CC=C1[C@@]2(C)CC[C@@]2(C)[C@@H]3C[C@](C)(C(=O)O)CC[C@]3(C)CC[C@]12C	-26.2% (inactive)
CC1(C)C(=O)C=C[C@]2(C)[C@H]3CC[C@@]4(C)[C@H](c5ccoc5)OC(=O)[C@H]5O[C@]54[C@]3(C)[C@H](O)C[C@@H]12	3.18% (inactive)
CO[C@@H]1C[C@@H](C[C@H]2CC[C@H](C)[C@H]([C@@H](C)C(=O)O)O2)O[C@]2(O[C@](C)([C@H]3CC[C@@](C)(C4O[C@@H](C5O[C@@](O)(CO)[C@H](C)C[C@@H]5C)C[C@@H]4C)O3)C[C@H]2C)[C@@H]1C (some centres not stated)	10.1% (inactive)
CO[C@H]1C[C@H](O[C@H]2CC[C@@]3(C)[C@H](CC[C@@H]4[C@@H]3CC[C@]3(C)[C@@H](C5=CC(=O)OC5)[C@@H](OC(C)=O)C[C@]43O)C2)O[C@@H](C)[C@@H]1O	5.8% (inactive)
CC1CC(Cl)CCC1C(=O)OC(C)(C)C (configuration not stated)	-3.82% (inactive)
C[C@@H](CO)NC(=O)[C@@H]1C=C2c3cccc4[nH]cc(c34)C[C@H]2N(C)C1	-3.88% (inactive)
COc1ccc(CC2c3cc(OC)c(OC)cc3CCN2C)cc1OC (configuration not stated)	-3.74% (inactive)
CN1Cc2c(ccc3c2OCO3)[C@@H]2[C@H]1c1cc3c(cc1C[C@@H]2O)OCO3	7.55% (inactive)
CC1(C)C(=O)C=C[C@@]2(C)C1=C(O)C(=O)[C@]1(C)[C@@H]2CC[C@@]2(C)[C@H](c3ccoc3)C[C@H]3O[C@]321	11.8% (inactive)
COC[C@]12CN(C=O)C3[C@@H]4C(OC)C1[C@]3(C1CC3(O)C(OC)C(O)C4(OC(C)=O)C1C3OC(=O)c1ccccc1)[C@@H](OC)C[C@H]2O (some centres not stated)	-2.18% (inactive)
COP(=S)(OC)Oc1ccc([N+](=O)[O-])cc1	-0.396% (inactive)
C[C@@H]1CC[C@@]2(NC1)O[C@H]1C[C@H]3[C@@H]4CC=C5C[C@@H](O)CC[C@]5(C)[C@H]4CC[C@]3(C)[C@H]1[C@@H]2C	11.8% (inactive)
COc1cc2c(cc1O)C[C@H]1c3c(cc(O)c(OC)c3-2)CCN1C	3.02% (inactive)
CNC(=O)Oc1cccc2c1OC(C)(C)C2	-14.7% (inactive)
C/C=C(\C)C(=O)O[C@H]1C[C@@H](OC(C)=O)[C@@]2(C(=O)OC)CO[C@H]3[C@@H](O)[C@@](C)([C@]45O[C@@]4(C)[C@H]4C[C@@H]5O[C@@H]5OC=C[C@@]54O)[C@H]4[C@]1(CO[C@]4(O)C(=O)OC)[C@@H]32	3.41% (inactive)
CC[C@@H](C)C(=O)O[C@H]1[C@H](O)[C@H]2[C@@H](CN3C[C@@H](C)CC[C@H]3[C@@]2(C)O)[C@@H]2C[C@]34O[C@]5(O)[C@@H](OC(=O)[C@@](C)(O)CC)CC[C@@]3(C)[C@@H]5[C@@H](OC(C)=O)[C@@H](OC(C)=O)[C@H]4[C@@]21O	-7.64% (inactive)
CC(=O)O[C@@H]1C[C@H]2C(C)(C)C(=O)C=C[C@]2(C)[C@H]2CC[C@]3(C)C(=CC(=O)O[C@H]3c3ccoc3)[C@@]21C	4.47% (inactive)
CC(=O)[O-].CC(=O)[O-].[Cd+2]	6.37% (inactive)
CC(C)CC(NC(=O)C(Cc1ccccc1)NC(=O)CNC(=O)CNC(=O)C(N)Cc1ccc(O)cc1)C(=O)O (configuration not stated)	11% (inactive)
O=C(O)CNCP(=O)(O)O	3.86% (inactive)
